HT1080 IDH1KD tx = kills HT-1080 cells with IDH1 knockdown; Potency, µM (highest dose often 46.1 µM), usual class: cytotoxic; AID 686971; 360,000 tested, 2% active; HT-1080 IDH1 knockdown viability, ATP luminescence, 48 h
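Cytotoxicity counter-line: IDH1KD HT-1080, 48 h, CellTiter-Glo. Curves classed by r2, magnitude and activity.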
DT40 TDP1 CPT = growth inhibition of DT40 Tdp1-/-;hTDP1 cells with camptothecin (screen for TDP1 inhibitors); chicken DT40 Tdp1-/-;hTDP1 cells + 20 nM CPT, ATP luminescence, 48 h; Potency, µM (series often up to 46.2 µM), actives largely listed as inhibitors; 420,000 tested, 12% active; AID 686979; also: nearly all actives have a fitted effect of over 55% in size
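Chicken DT40 Tdp1-/- cells stably complemented with human TDP1 were seeded at 400 cells/well in medium containing 20 nM camptothecin, exposed to pin-transferred compounds, and grown at 37 °C for at least 48 hr. Viability was read as ATP luminescence.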
HT1080-NT tox = kills 2HG-producing HT-1080-NT fibrosarcoma cells; HT-1080-NT fibrosarcoma viability, CellTiter-Glo ATP luminescence, 48 h; Potency, µM (titrated, usually from 46.1 µM), most hits filed as cytotoxic; 360,000 tested, 1.6% active; AID 686970;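 also: NT is the 2HG producing partner of a matched IDH1 knockdown line; nearly all actives have a fitted effect of over 55% in size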
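HT-1080-NT; 750 cells/well; 5% FBS RPMI; 48 h compound, 37 degrees C; CellTiter-Glo luminescence; curve fitting and curve-class assignment.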
IL-1B inflam inh = blocks inflammasome-driven IL-1 beta release; activity change, % at 57.5 µM; AID 743279; THP-1 LPS/ATP IL-1B secretion, AlphaLISA, 16 h; active compounds read low; 360,000 tested, 4.7% active; in the data active = activity change below about -50%; inconclusive = mostly about -30% to -49%
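THP-1 cells pretreated 1 hr with compounds (up to 57.5 uM final), then stimulated with LPS (250 ng/mL final) plus ATP (1.25 mM final); secreted IL-1B measured by AlphaLISA after 16 hr, decreased signal indicating inhibition.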
DT40 TDP1 no CPT = qHTS for Inhibitors of human tyrosyl-DNA phosphodiesterase 1 (TDP1): qHTS in cells in absence of CPT. DT40 Tdp1-/- hTDP1 cells, no CPT, ATP luminescence, 48 h. Potency, µM (doses to about 46.2 µM), hits mostly inhibitors. 420,000 tested, 15% active; also: nearly all actives have a fitted effect of over 55% in size
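Seeded 400 DT40-hTDP1 cells/well (vehicle DMSO, no 20 nM CPT); pinned compounds; ≥48 hr at 37 °C; CellTiter-Glo luminescence as viability measure.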
A number is an active result; - = inactive; ? = inconclusive; . = no result given; [ ] = remark or other dose. Shown are actives, neighbours in structure and some others; about 19% of the full set was active somewhere. Unless noted, calls follow the shape of the dose curve; as a rule, active = well fitted curve in the direction sought with a large enough effect; inconclusive = small, poorly fitted or top-dose-only effect, or another doubt; inactive = no such curve, though single readings can be large; an effect the other way counts as inactive or inconclusive.

SMILES	HT1080 IDH1KD tx	DT40 TDP1 CPT	HT1080-NT tox	IL-1B inflam inh	DT40 TDP1 no CPT
Cc1cc(S(=O)(=O)NCC(c2ccc(F)cc2)N2CCN(C)CC2)ccc1F (centres undefined)	-	?	?	-	?
Cc1ccc(-n2ncc(C(=O)NCCN3CCN(C)CC3)c2C2CCN(C(=O)OC(C)(C)C)CC2)c(C)c1	.	-	.	.	?
CC(OC(=O)Cn1cnc2c1c(=O)n(C)c(=O)n2C)C(=O)NC1(C#N)CCCCC1 (centres undefined)	-	-	-	-	-
CCOC(=O)Nc1cc2c(c(N)n1)N=C(c1ccccc1)CN2	?	0.21µM	0.46µM	-	0.041µM
O=[N+]([O-])c1ccccc1N=Nc1ccc(O)cc1O	-	?	-	-	26µM
CC1Cc2cc(S(=O)(=O)NCc3ccc(F)cc3)ccc2N1C(=O)C1CCC1 (centres undefined)	.	?	.	.	2.9µM
COc1ccccc1CNC(=O)C1CCN(S(=O)(=O)c2ccc(N3CCCC3=O)cc2)CC1	-	-	-	-	?
Brc1ccc2c(c1)OCCOCCOc1cc(Br)ccc1OCCOCCOCCO2	18.4µM	5.17µM	?	-56.4	2.91µM
Cc1ccc(NNC(=O)c2ccno2)c(C)c1	7.3µM	-	5.8µM	-	18µM
CCCn1c(NC(=O)c2ccc(C)cc2)nc2ccccc21	-	?	-	-	26µM
Cc1cc(=O)oc2cc(O)c(N=Nc3ccccc3)cc12	-	?	-	-	-
O=C1C2CC=CCC2C(=O)N1c1n[nH]c(CCc2ccccc2)n1 (centres undefined)	-	-	-	-	-
CCc1cc(CNC(=O)C2CCC(=O)N(CCc3cccc(F)c3)C2)on1 (centres undefined)	-	-	-	-	-
COc1ccc(NC(=O)Cn2ncc3c2-c2ccccc2OC3)cc1Cl	.	?	.	.	15µM
COc1ccc(C(CC(=O)N2CCOCC2)c2c(OC)cc(OC)c3c(-c4ccccc4)cc(=O)oc23)cc1 (centres undefined)	-	?	-	-	?
CCc1nc2ccc(C(=O)Nc3ccc4c(c3)OCC(=O)N4)cn2c1N(CC)Cc1cccc(Br)c1	-	18µM	?	-	-
N#CC1=C(N)C(C#N)(C#N)[C@H](c2ccoc2)[C@H]2CN(Cc3ccccc3)CC=C12	2.6µM	5.8µM	?	-	5.8µM
CCN(CC)c1ccc(NC(=O)CSc2nc(C3CC3)nc3ccccc23)cc1C	6.5µM	4.1µM	9.2µM	-	5.2µM
COc1cncc(C#Cc2ccccn2)c1	-	-	-	-	-
COc1cc(C(=O)N2CCN(S(=O)(=O)c3ccc(C)cc3C)CC2)ccc1OCC(=O)N1CCOCC1	-	-	-	-	-
Cc1cc(C)c2nc(N(CCCN(C)C)C(=O)C3=COCCO3)sc2c1	-	16.4µM	-	?	20.6µM
Cn1c(SCC(=O)NNC(=O)Cc2ccccc2)nc2ccccc2c1=O	-	20.6µM	-	-	13µM
Cc1ncc([N+](=O)[O-])n1CC(=O)Nc1ccc(F)cc1	-	-	-	-	-
Cn1c(=O)oc2cc(S(=O)(=O)N3CCCC(C(=O)N4CCc5ccccc5C4)C3)ccc21 (centres undefined)	-	16µM	-	-	15µM
CC1CCCC(C)N1C(=O)CSc1nnc(C2CCCCC2)o1 (centres undefined)	-	-	-	-	?
SMILES	HT1080 IDH1KD tx	DT40 TDP1 CPT	HT1080-NT tox	IL-1B inflam inh	DT40 TDP1 no CPT
CC(=O)C1=C(c2ccc(F)cc2)N(C(C)=O)n2c(nnc2C2CCCCC2)S1	.	?	.	.	23µM
COc1cccc(C(C(=O)NC2CCCC2)N(Cc2ccccc2OC)C(=O)c2ccco2)c1 (centres undefined)	-	?	-	-	?
COc1cccc(C(=O)NNC(=O)C(=O)Nc2cccc3ccccc23)c1	-	?	-	-	?
Cc1ccc2oc(-c3cccc(NC(=O)c4ccccn4)c3)nc2c1	-	?	-	-	?
Oc1cccc(Nc2nc(NCC3CCCO3)c3ccccc3n2)c1 (centres undefined)	-	16.4µM	?	.	14.6µM
NC(=NC(=O)c1ccc(Cl)cc1)N1N=CCC1c1ccccc1 (centres undefined)	?	-	-	-	?
Fc1ccc(N2C(=S)SC(=Nc3ccccc3)C2=Nc2ccccc2)cc1	-	?	-	-	?
Fc1ccccc1-c1nc(NCc2ccco2)c2ccccc2n1	-	-	-	-	-
CS(=O)(=O)c1ccc(Cl)c(NC(=O)CSc2nnc3n2CCCCC3)c1	-	-	-	-	-
Cc1ccccc1CNC(=O)c1cc2cc(S(=O)(=O)N3CCCCC3)ccc2n1C	.	?	.	.	18µM
Cc1ccc(N2CCN(C(=O)c3cccn4c(=O)c5ccc(Cl)cc5nc34)CC2C)cc1 (centres undefined)	.	-	.	.	-
COc1ccc([N+](=O)[O-])cc1NC(=O)C(C)Sc1nc(C)c(C)c(C)n1 (centres undefined)	-	?	-	-	23µM
CCCC(=O)N1CCC1(C)C(=O)NCc1ccccc1SC (centres undefined)	?	-	-	-	-
O=[N+]([O-])c1ccc(/C=N\NS(=O)(=O)c2ccc(F)cc2)o1	-	15µM	-	-	?
O=C(O)CSCC(=O)N1CCN(c2cc(C(F)(F)F)nc3ccccc23)CC1	-	-	-	-	-
CCN(CC)S(=O)(=O)c1cc(NC(=O)C(C)N2CCN(c3ccccn3)CC2)ccc1C (centres undefined)	-	18µM	-	-	15µM
Cc1c(Cl)cccc1NC(=O)c1ccc2nc(C(C)C)oc2c1	.	?	.	.	11.6µM
COC(=O)C1=C(COc2ccccc2)NC(=O)NC1c1ccc(Br)cc1 (centres undefined)	-	?	-	?	?
COc1ccc(C/C(C)=N/NC(=O)C2COc3ccccc3O2)cc1 (centres undefined)	-	-	-	-	-
CC1=NN(C(=O)c2ccc(Cn3nc(C)c([N+](=O)[O-])c3C)o2)C(O)(C(F)(F)F)C1 (centres undefined)	-	-	-	-	?
Cc1ccccc1-c1cc2nc(NCc3ccncc3)n(C)c(=O)c2s1	-	?	-	-	?
O=C(c1ccc(CS(=O)(=O)c2ccc(Br)cc2)o1)N1CCN(c2ccc(F)cc2)CC1	-	?	-	-	23µM
O=S(=O)(c1ccccc1)N1CCC2(CCCN(c3ccncc3)C2)CC1	.	2.1µM	.	.	1.2µM
CC(C)NC(=O)C1(C)CCN1CCC(=O)c1ccccc1 (centres undefined)	-	13µM	-	-	13µM
CCOCCCNC(=O)Cn1nc(C)n2c(cc3cc(C)ccc32)c1=O	.	-	.	.	-
SMILES	HT1080 IDH1KD tx	DT40 TDP1 CPT	HT1080-NT tox	IL-1B inflam inh	DT40 TDP1 no CPT
C#CC[N+]1(CC#Cc2cccc(C)c2)CCCCC1	?	2.59µM	-	-	2.31µM
COc1ccccc1CN1CCCC2(CCN(C(=O)c3cc(C(F)(F)F)cc(C(F)(F)F)c3)CC2)C1	.	-	.	.	-
CC(C)(C)c1ccc(CN2C3=NCCCN3c3ccccc32)cc1	23µM	7.3µM	?	-54	7.3µM
CCOc1ccc(/C=C/c2nc3ccccc3n2S(=O)(=O)c2cccc(Cl)c2)cc1	.	7.31µM	.	.	6.51µM
CCn1c(SCC(=O)N2CCC(C)CC2)nc2c([nH]c3ccccc32)c1=O	-	?	-	-	?
CCOC(=O)N1CCN(c2ccc(C(C)=O)cc2F)CC1	-	-	-	-	-
OC(c1ccccc1)(c1ccc(F)cc1)C(c1ccccc1)N1CCOCC1 (centres undefined)	-	16.4µM	?	-	18.4µM
CCCCC(=O)Nc1ccc(C2C(=O)c3ccccc3C2=O)cc1	-	-	-	-	?
COc1ccc(NC(=O)Cn2c(=O)n(Cc3nc(-c4ccccc4)no3)c(=O)c3cc4c(cc32)OCO4)cc1Cl	.	-	.	.	-

Bioassay records deposited in PubChem by National Center for Advancing Translational Sciences (NCATS).
